Screening data as filed in PubChem BioAssay.
NRP1-CendR mod: modulators of CendR peptide binding to NRP-1, primary screen, biochemical, fluorescence polarization, uHTS; Neuropilin-1 (Homo sapiens), O14786; FAM-RPARPAR peptide binding to NRP-1; inhibition, % at 25 µM; actives 0.85% (n = 360,000); AID 602438, 2012;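 active = inhibition or corrected inhibition above about 18%, plus a signal ratio from 0.5 to 1.5, limit read from the data, passing the limit was not always enough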
ATG4B inh: ATG4B protease inhibitors, primary screen, biochemical, fluorescence, uHTS; actives 0.51% (n = 340,000); Cysteine protease ATG4B (Homo sapiens), Q9Y4P1; inhibition, % at 8.33 µM; ATG4B cleavage of LC3-PLA2, NBD-HPC fluorescence, 1 h; AID 504462, 2011; in the data active = inhibition above about 40%
F508del corr: F508del CFTR correction, initial screen, CFBE line, single point; actives 0.36% (n = 350,000); activity (quench increase), % at 7.58 µM; CFBE cells, YFP halide quenching; stimulated with forskolin plus potentiator P3; % fluorescence drop versus neutral controls;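 active = mean added fluorescence quench of at least 8% versus neutral control, with both replicates also reaching 8%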;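 also: cells transiently co-express mutant CFTR-F508del with the halide-sensitive YFP; corrector assay measuring rescue of mutant channel to the surface after 24 h compound exposure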
SKN-1 inh: suppressors of acrylamide-induced Pgst-4::GFP reporter in worms, primary screen, SKN-1 inhibitor project, whole organism, uHTS, GFP/RFP fluorescence ratio, strain VP596; actives 0.49% (n = 360,000); C. elegans VP596 Pgst-4::GFP/RFP ratio, 24 h; inhibition, % at 21.8 µM;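 active = interference check ratio from 0.5 to 1.5 plus GFP to RFP signal ratio inhibition reaching or exceeding a fixed threshold, cut at about 30% in these data, passing the limit was not always enough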
MPTP inh: mitochondrial permeability transition pore inhibitors, primary screen, biochemical, isolated mouse mitochondria, absorbance | inhibition, % at 10 µM | actives 1.4% (n = 360,000) | AID 602449, 2012 | Ca2+ swelling absorbance, 30 min;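 active = inhibition of 50% or more, scaled per plate between neutral and stimulator controls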;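 also: 0% = DMSO wells given calcium and 100% = 1 mM EGTA wells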
Starred values were filed as active, the others as inactive. The list is not random: actives were taken first. Their share in the collection is about 2.7%.

Cc1noc(C)c1NC(=O)N(C)C[C@H]1Oc2cc(C#CCC3CCCC3)ccc2S(=O)(=O)N([C@@H](C)CO)C[C@@H]1C was read as F508del corr 10.1*.
Screening CCN(c1ccccc1)S(=O)(=O)c1ccc(C(=O)Nc2cccc(NC(C)=O)c2)cc1 returned NRP1-CendR mod -1.2, ATG4B inh -39.6, F508del corr -2.4, SKN-1 inh 4.5 and MPTP inh -1.4.
For C[C@H]1CN([C@@H](C)CO)C(=O)Cc2cc(NC(=O)CCN3CCOCC3)ccc2O[C@H]1CN(C)Cc1ccc(C(=O)Nc2ccccc2N)cc1 the results were F508del corr 0.6.
Screening COc1ccccc1C#Cc1ccc2c(c1)O[C@@H](CN(C)C(C)=O)[C@@H](C)CN([C@@H](C)CO)S2(=O)=O returned F508del corr 1.2.
Screening CCc1ccc(NC(=O)C(C)Nc2ccc(S(=O)(=O)NC(C)=O)cc2)cc1 (stereo not drawn) returned NRP1-CendR mod 6.8, ATG4B inh -17.4, SKN-1 inh 17.8 and MPTP inh 0.4.
O=C(C[C@@H]1C=C[C@H](NC(=O)NC2CCCC2)[C@H](CO)O1)NCc1ccc(F)cc1 was read as F508del corr 0.0.
`Cc1ccc(C(=O)N(C)CC(=O)Nc2ccc(N3CCOCC3)cc2)s1` gave NRP1-CendR mod -2.6, ATG4B inh 0.0, F508del corr 2.8, SKN-1 inh 35.2* and MPTP inh -0.1.
For CCN(CC)CCN(C(=O)/C=C/c1cccs1)c1nc2ccc(Cl)cc2s1 the results were NRP1-CendR mod 4.1, ATG4B inh 0.9, F508del corr 0.0, SKN-1 inh 7.8 and MPTP inh 5.0.
Screening O=C(C[C@@H]1CC[C@@H]2[C@H](COC[C@H](O)CN2C(=O)c2ccccc2F)O1)N1CCN(c2ccccc2)CC1 returned F508del corr 2.5.
For COc1cc2sc3ccc(C#Cc4ccc(N)cc4)cc3c(=O)c2cc1OC the results were NRP1-CendR mod -4.0, ATG4B inh 7.9, F508del corr -0.2, SKN-1 inh 39.7* and MPTP inh -0.9.
COc1cc2c(cc1OC)[C@@H](NC(=O)CCc1ccccc1)[C@H](OCc1ccccc1)C2 was read as NRP1-CendR mod 10.6, ATG4B inh -4.3, F508del corr -3.0, SKN-1 inh 35.4* and MPTP inh -0.1.
`CCc1nc2oc3ccccc3c(=O)c2c(=O)n1-c1ccccc1` gave NRP1-CendR mod 14.1, ATG4B inh 0.5, SKN-1 inh 30.2* and MPTP inh -1.5.
`CN(C)CCCN1C(=O)c2cccc3c([N+](=O)[O-])ccc(c23)C1=O` gave NRP1-CendR mod 28.6*, ATG4B inh -5.9, SKN-1 inh -12.0 and MPTP inh 0.3.
`Cc1nn(-c2ccccc2Cl)c(Cl)c1/C=N/Nc1cccc(C(=O)O)c1` gave NRP1-CendR mod -12.9, ATG4B inh 14.4, SKN-1 inh 6.6 and MPTP inh 0.4.
`S=P(c1ccc(N2CCOCC2)cc1N1CCOCC1)(N1CCOCC1)N1CCOCC1` gave NRP1-CendR mod 11.0, ATG4B inh 6.7, SKN-1 inh 44.0* and MPTP inh -5.5.
C=CCN(C(=O)CSc1nc2c(sc3ccccc32)c(=O)n1CCN(CC)CC)c1ccccc1 was read as NRP1-CendR mod 25.1*, ATG4B inh 25.2, F508del corr -1.1, SKN-1 inh 0.3 and MPTP inh 48.6.
For C(=C\c1nc(-c2cccnc2)no1)/c1ccccc1 the results were NRP1-CendR mod 2.6, ATG4B inh -3.8, F508del corr -1.0, SKN-1 inh 65.7* and MPTP inh -1.1.
`CCC(=O)OCC(=O)N=c1sccn1Cc1ccccc1Cl` gave NRP1-CendR mod 26.1*, ATG4B inh 3.2, F508del corr -1.1, SKN-1 inh 10.8 and MPTP inh 1.4.
For CCc1ccc(OCC(=O)c2c(O)c3ccccc3oc2=O)cc1 the results were NRP1-CendR mod -17.4, ATG4B inh 1.3, F508del corr -1.7, SKN-1 inh -7.3 and MPTP inh -0.6.
For COc1ccc(C(=O)NCC(c2ccco2)N2CCc3ccccc32)cc1 (stereo not drawn) the results were NRP1-CendR mod -2.9, ATG4B inh 3.9, F508del corr 12.5*, SKN-1 inh -10.5 and MPTP inh 0.0.
C=C1C(=O)O[C@@H]2[C@H]1[C@@H](OC(=O)/C(C)=C/C)C/C(C)=C\C(=O)/C=C(\C)[C@@H]2O was read as NRP1-CendR mod -14.3, ATG4B inh -2.0, F508del corr 9.7*, SKN-1 inh 18.7 and MPTP inh -0.1.
Cc1cc(O)c(C=O)c2c1C(=O)Oc1c(CO)c(O)c3c(c1O2)C(O)OC3=O (stereo not drawn) was read as NRP1-CendR mod -50.6, ATG4B inh 86.2*, SKN-1 inh 6.4 and MPTP inh -2.1.
Screening N/C(=N\OC(=O)c1cccs1)C1(c2ccc(Cl)cc2Cl)CC1 returned NRP1-CendR mod 36.7*, ATG4B inh 3.8, F508del corr 0.6, SKN-1 inh 15.4 and MPTP inh -1.5.
For CCCNC(=O)Nc1ccc2c(c1)OC[C@H](C)N(Cc1cncnc1)C[C@H](C)[C@H](OC)CN(C)C2=O the results were F508del corr 1.4.
CCN(CC)C(=O)c1sc(NC(=O)Cc2ccc(OC)cc2)c(C#N)c1C was read as NRP1-CendR mod 1.7, ATG4B inh -1.3, SKN-1 inh 45.5* and MPTP inh -5.7.
Screening O=C(CSc1nnc(CNc2ccc(Cl)cc2)n1Cc1ccccc1)NCc1ccco1 returned NRP1-CendR mod -1.4, ATG4B inh -7.5, SKN-1 inh 2.0 and MPTP inh 5.4.
For O=C(CSc1nc2ccccc2[nH]1)Nc1ccc(F)cc1 the results were NRP1-CendR mod 5.1, ATG4B inh 2.0, F508del corr -2.2, SKN-1 inh 7.0 and MPTP inh -0.8.
For O=C(NCCO)c1ccc2c(c1)S(=O)(=O)c1ccccc1C2=O the results were NRP1-CendR mod 22.5*, ATG4B inh -10.1, F508del corr -0.4, SKN-1 inh 12.2 and MPTP inh -1.4.
`OCC1CCCN(C(=S)Nc2ccc(OC(F)F)cc2)C1` (stereo not drawn) gave NRP1-CendR mod 0.4, ATG4B inh 5.7, F508del corr -1.8, SKN-1 inh -2.3 and MPTP inh 1.0.
For O=[N+]([O-])c1cc(Cc2ccccc2)cc(C=Nc2ccc(N3CCOCC3)cc2)c1O the results were NRP1-CendR mod -38.8, ATG4B inh 10.8, SKN-1 inh -3.1 and MPTP inh 14.9.
CCOC(=O)c1cc(NC(=O)CCC(=O)O)ccc1N1CCCCC1 was read as NRP1-CendR mod 7.8, ATG4B inh -1.6, F508del corr 0.1, SKN-1 inh 17.2 and MPTP inh -1.0.
COCc1nnc(NC(=O)c2c(-c3c(Cl)cccc3Cl)noc2C)s1 was read as NRP1-CendR mod 20.0*, ATG4B inh -0.1, F508del corr 1.9, SKN-1 inh 9.9 and MPTP inh 0.0.
